From PubChem
An excerpt weighted towards active compounds, which were near 3.3% of everything screened.
RE007 growth inh: qHTS Assay for Inhibitors of the HIV-1 protein Vpr; AID 651644, 2012; Potency, µM (highest dose often 92.2 µM), inactives show at the top dose activity change, negative = less growth, usual class: inhibitors; hit rate 0.21% among 360,000; S. pombe RE007 Vpr strain, BacTiter-Glo ATP luminescence, 24 h; active = well fitted falling curve with a large enough effect; inconclusive = small, poorly fitted or top-dose-only effect; inactive = no such curve, though single readings can be large or run the other way; also: % is scaled to controls: 0 for no effect and ±100 for the full control effect; nearly all actives have a fitted effect of over 50% in size
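Fission yeast strain RE007, carrying one chromosomally integrated HIV-1 vpr copy, was seeded at OD 0.01 in PMG+AL medium with 23 nL pinned compound. After 24 h at 30 °C and 99% humidity, viability was read by BacTiter-Glo luminescence.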
AmpC no deterg: qHTS Inhibitors of AmpC Beta-Lactamase (assay without detergent) | hit rate 0.52% among 330,000 | Potency, µM (top dose mostly 57.1 µM), inactives show at the top dose activity change, negative = inhibition, hits mostly inhibitors | AmpC nitrocefin hydrolysis, absorbance 480 nm, 0.0001% Triton;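 also: plate controls were no compound for no effect and no enzyme for full effect; nearly all actives have a fitted effect of over 20% in size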
Target sequence (P00811 whole entry, looked up): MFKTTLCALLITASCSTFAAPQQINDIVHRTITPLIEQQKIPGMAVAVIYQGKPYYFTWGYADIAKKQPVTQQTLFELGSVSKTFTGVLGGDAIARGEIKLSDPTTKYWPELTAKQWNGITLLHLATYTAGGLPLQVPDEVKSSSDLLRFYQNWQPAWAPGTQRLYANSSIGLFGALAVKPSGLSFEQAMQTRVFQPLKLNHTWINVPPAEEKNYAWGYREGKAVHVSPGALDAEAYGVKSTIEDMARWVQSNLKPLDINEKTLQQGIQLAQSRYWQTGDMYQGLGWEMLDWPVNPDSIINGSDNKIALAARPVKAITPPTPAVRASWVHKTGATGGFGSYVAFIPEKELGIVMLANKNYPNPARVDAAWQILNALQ
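20 mM phosphate pH 7.0 + 0.01% (detergent screen) or 0.0001% Triton X-100; 5.3 nM AmpC reagent; cpd preinc 15 min RT; nitrocefin (800 uM stock) to start; A480 q20 s × 4 min; Activity was normalised to no-enzyme and no-compound control wells.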
SARS PLP yeast: qHTS of Yeast-based Assay for SARS-CoV PLP; S. cerevisiae expressing SARS-CoV PLpro, growth rescue; Potency, µM (doses to about 32.9 µM), for inactives: at the highest dose activity, positive = growth rescue, most hits filed as activators; hit rate 0.19% among 330,000; calls by dose curve; also: 0% is about no effect; nearly all actives have a fitted effect of over 55% in size
Sm TGR block: qHTS Assay for the Inhibitors of Schistosoma Mansoni Peroxiredoxins. Schistosoma mansoni thioredoxin glutathione reductase (TGR), Q962Y6. purified TGR, DTNB reduction, TNB absorbance 405 nm. Potency, µM (top dose mostly 114 µM), without a hit: at the top dose activity change, negative = inhibition, actives largely listed as inhibitors. hit rate 3% among 360,000. AID 485364, 2010; also: % is scaled to controls: 0 for no effect and ±100 for the full control effect; nearly all actives have a fitted effect of over 60% in size
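First, TGR (20 nM dispensed) and NADPH were mixed with compound. Second, a 15 min room-temperature incubation followed. Third, further NADPH and then DTNB were added to start the reaction. Finally, TNB absorbance was monitored kinetically.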
AmpC inh detg: qHTS Inhibitors of AmpC Beta-Lactamase (assay with detergent). P00811. AmpC hydrolysis of nitrocefin, absorbance 480 nm, 0.01% Triton. Potency, µM (highest dose often 114 µM), inactives show top-dose activity change, negative = inhibition, most hits filed as inhibitors. hit rate 0.041% among 370,000;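 also: 0% = no-compound wells and -100% = no-enzyme wells; nearly all actives have a fitted effect of over 25% in size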
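AmpC (5.3 nM in the dispensed reagent) in 20 mM phosphate pH 7.0 with 0.01% (detergent screen) or 0.0001% Triton X-100 was preincubated with compounds for 15 min at room temperature. Nitrocefin was then added from an 800 uM solution, and hydrolysis was followed at 480 nm.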
TbPYK inhibitor: qHTS of Trypanosoma Brucei Inhibitors | pyruvate kinase (Trypanosoma brucei), Q57TT1 | TbPYK enzyme, Kinase-Glo Plus ATP luminescence, 45 min | Potency, µM (titrated, usually from 76.8 µM), inactives show at the top dose activity, negative = inhibition, actives largely listed as inhibitors | hit rate 0.12% among 410,000 | AID 624173, 2012; also: % is scaled to controls: 0 for no effect and ±100 for the full control effect; nearly all actives have a fitted effect of over 50% in size
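TbPYK + substrate in 50 mM TEA pH 7.2, 100 mM KCl, 10 mM MgCl2, 0.05% BSA, 0.01% Tween-20; cpd pinned; ADP 130 uM final; 45 min RT; Kinase-Glo Plus 10 min; luminescence endpoint.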
The depositor's hits bear a star; ? = inconclusive; . = no result given; [ ] = remark or other dose. Unless noted, calls follow the shape of the dose curve; as a rule, active = well fitted curve in the direction sought with a large enough effect; inconclusive = small, poorly fitted or top-dose-only effect, or another doubt; inactive = no such curve, though single readings can be large; an effect the other way counts as inactive or inconclusive. Potency is read from the fitted curve at half-maximal effect.

SMILES | RE007 growth inh | AmpC no deterg | SARS PLP yeast | Sm TGR block | AmpC inh detg | TbPYK inhibitor
Cc1cc(-c2nc3ncccc3o2)ccc1NC(=O)c1ccc(Cl)cc1 | . | . | . | 89µM* | -1% | -4%
CCc1ccc(NS(=O)(=O)c2[nH]ncc2C(=O)OC)cc1 | . | . | . | 2% | 14% | -7%
Cc1c(Cl)cccc1NC(=O)CNC(=O)CCS(=O)(=O)c1ccc(F)cc1 | 10% | -10% | -3% | 45µM* | 5% | -1%
S=c1[nH]nc(-c2ccc3ccccc3n2)n1-c1ccc2c(c1)OCCO2 | -3% | -30% | 3% | 0% | -7% | 4.5µM*
Cc1cccc(C)c1N1C(=O)CC(N2CCSCC2)C1=O (stereo not given) | ? | -13% | -5% | 45µM* | -1% | 0%
CCOC(=O)/C(C)=C1\NC(C)(C)Cc2ccccc21 | 0% | ? | 0% | 2% | 25µM* | ?
CC(C)c1ccc(CN(C(=O)/C=C/c2ccco2)C2CCS(=O)(=O)C2)cc1 (stereo not given) | 5% | 49% | 0% | 3.5µM* | -5% | -22%
O=C(NC(=S)Nc1ccc(N2CCOCC2)cc1)c1cccc([N+](=O)[O-])c1 | . | -14% | 8% | 40µM* | -7% | 0%
O=C1c2ccccc2C(=O)c2c1ccc(O)c2O | ? | . | . | . | . | -21%
COc1ccc(/C=C2/C(=O)ON=C2c2ccccc2)cc1OC | -7% | -23% | 5% | ? | -2% | ?
O=C(O)c1ccccc1-c1c2cc(Br)c(=O)c(Br)c-2oc2c(Br)c(O)c(Br)cc12 | . | . | . | . | . | -24%
COc1ccc(CCNC(=O)C(C)n2nc(C)c3sc4ccccc4c3c2=O)cc1OC (stereo not given) | . | . | . | -1% | 4% | 0%
CCN1CCN(CCCNC(=O)Cn2nc(C)n3c(cc4cc(C)ccc43)c2=O)CC1 | . | . | . | 9% | 21% | -9%
O=C(CC1C(=O)NCCN1Cc1ccc(F)cc1Cl)NCc1ccon1 (stereo not given) | 0% | -8% | 4% | 13µM* | -1% | -4%
Cc1cccc(NC(=S)NNC(=O)c2cccc([N+](=O)[O-])c2)c1 | -20% | -47% | 0% | 0% | -7% | 0%
COCCn1c(CNC(=O)c2cc(OC)c(OC)c(OC)c2)nc2cccnc21 | . | . | . | 1% | -1% | -5%
COc1nsnc1NS(=O)(=O)c1ccc(NC(=S)NC(=O)c2cccnc2)cc1 | -15% | -8% | -1% | . | 1% | -4%
C=CCOC(=O)C1=C(C)OC(N)=C(C#N)C1c1ccoc1 (stereo not given) | 4% | -26% | 8% | 20µM* | ? | -5%
Cc1ccc(NCc2n[nH]c(=S)n2-c2ccccc2)cc1 | 6% | -16% | 0% | -7% | 1% | 2.8µM*
O=C(NCc1ccc(Cl)cc1)C(=O)NCC(c1ccco1)S(=O)(=O)c1cccs1 (stereo not given) | . | . | . | 40µM* | 6% | -8%
O=[N+]([O-])c1cc([N+](=O)[O-])c2cc3ccccc3nc2c1 | ? | -26% | -13% | 3.5µM* | -1% | -7%
CCOc1ccc(N2C(=O)CC(N(CCc3ccc(S(N)(=O)=O)cc3)C(C)=O)C2=O)cc1 (stereo not given) | 0% | 1% | 2% | 19% | -2% | 5%
COCCCN=C1NN=C(c2cc(C)n(Cc3ccco3)c2C)CS1 | -16% | -11% | 3% | -6% | -10% | ?
Fc1ccc(C(c2ccc(F)cc2)N2CCN(CC=Cc3ccccc3)CC2)cc1 | . | . | . | . | . | -6%
Cc1ccc(NS(=O)(=O)c2ccc(NC(=O)N3CCCC3)cc2)cc1C | . | . | . | -2% | 6% | 1%
SMILES | RE007 growth inh | AmpC no deterg | SARS PLP yeast | Sm TGR block | AmpC inh detg | TbPYK inhibitor
COc1ccc(C2c3cc(OC)c(OC)cc3CC(=O)N2c2ccc(C)cc2)cc1 (stereo not given) | . | . | . | 12% | 13% | 1%
O=C1[O][Sb-]23[O]C(=O)C([O]2)C2[O][Sb-]4([O]C(=O)C([O]4)C1[O]3)[O]C2=O | . | . | . | . | . | 3%
CCN(C(=O)CSc1nc2ccccc2n1CC(=O)Nc1ccc(F)cc1F)c1ccccc1 | . | . | . | -1% | 1% | 2%
CCCN(CC1CC1)S(=O)(=O)c1ccc(S(N)(=O)=O)cc1 | 4% | 0.5µM* | 2% | -3% | ? | -9%
O=C(Cn1ccc2cc(S(=O)(=O)N3CCCCC3)ccc21)NCc1ccccc1Cl | . | . | . | 6% | 8% | -3%
CN(C)S(=O)(=O)c1ccc(C(=O)N2CCN=C2SCc2cccnc2)cc1 | -21% | 22% | 20µM* | 9% | -13% | 0%
CCCc1cc2c(=O)c(-c3nc4ccccc4s3)c(COCC(=O)O)oc2cc1O | 5% | -42% | 1% | 40µM* | -5% | -4%
O=S(=O)(Nc1ccc(F)cc1F)c1ccc(Br)s1 | . | . | . | -6% | -5% | -3%
O=C(Nc1c(C(=O)Nc2ccc(F)cc2)oc2ccccc12)c1cc2ccccc2o1 | . | . | . | 6% | -6% | -7%
COc1ccc(C2C(C(N)=O)=C(C)Nc3nc(CCCO)nn32)c(OC)c1 (stereo not given) | . | . | . | -3% | 24% | 0%
COCC(C)NC(=O)c1cnn2c(C(F)F)cc(-c3ccccc3)nc12 (stereo not given) | . | . | . | 19% | 23% | -5%
CCCCn1c(-c2ccc([N+](=O)[O-])cc2)n[nH]c1=S | 10% | -20% | 1% | 5% | 0% | 1.1µM*
Cc1ccc(N2CC(NC(=O)CCc3ccccc3)CC2=O)cc1 (stereo not given) | . | . | . | 2% | 1% | 5%
O=C(O)c1ccc(S(=O)(=O)Nc2ccc3c(c2)OCCO3)cc1 | 10% | -16% | -3% | 32µM* | 2% | 1%
